Reference: PubChem BioAssay AID1159580 (chemical genetic matrix, 2015)
Hit rate of the full screen: of about 5,500 compounds, about 2,000 (36%) were called active. Roughly 18% stayed inconclusive and do not appear here. Rule as the data show it: active = normalized growth mostly below about 0.91 (no sharp cut-off); inconclusive = no clear call, values can overlap the other calls; inactive = mostly above about 0.92. This is one part of the list.

Test: chemical genetic growth profiling, strain panel (AID 1159580);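 also: tested at 20 µM; growth read once vehicle control cultures reached saturation at 30 °C; 1 = growth at the plate median or of vehicle wells; lower values mean less growth of the strain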
Conditions: growth OD

Measured: normalized growth

CC(=O)N[C@@H](CC(=O)O)C(=O)O
inactive: S. cerevisiae deletion strains, locus YJR043C, strain POL32, stronger effect = lower value 1.01 | S. cerevisiae deletion strains, locus YJR075W, strain HOC1, stronger effect = lower value 1.01 | S. cerevisiae deletion strains, locus YKL009W, strain mrt4, stronger effect = lower value 1.03 | S. cerevisiae deletion strains, locus YKL068W, stronger effect = lower value 1.01 | S. cerevisiae deletion strains, locus YKL085W, strain MDH1 (second series), stronger effect = lower value 1.01 | S. cerevisiae deletion strains, locus YKL085W, strain MDH1, stronger effect = lower value 1.01 | S. cerevisiae deletion strains, locus YKL160W, strain elf1, stronger effect = lower value 0.998 | S. cerevisiae deletion strains, locus YKL190W, strain CNB1, stronger effect = lower value 1.01 | S. cerevisiae deletion strains, locus YKR001C, strain vps1, stronger effect = lower value 1.01 | S. cerevisiae deletion strains, locus YKR026C, strain gcn3, stronger effect = lower value 1.01 | S. cerevisiae deletion strains, locus YKR091W, strain srl3, stronger effect = lower value 1 | S. cerevisiae deletion strains, locus YLL001W, strain dnm1, stronger effect = lower value 1.01 | S. cerevisiae deletion strains, locus YLL026W, stronger effect = lower value 1.01 | S. cerevisiae deletion strains, locus YLL041C, strain sdh2, stronger effect = lower value 1.01 | S. cerevisiae deletion strains, locus YLR027C, strain aat2, stronger effect = lower value 1.02 | S. cerevisiae deletion strains, locus YLR039C, strain RIC1, stronger effect = lower value 0.984 | S. cerevisiae deletion strains, locus YLR058C, strain SHM2, stronger effect = lower value 1.01 | S. cerevisiae deletion strains, locus YLR102C, strain apc9, stronger effect = lower value 1.01 | S. cerevisiae deletion strains, locus YLR221C, strain rsa3, stronger effect = lower value 0.974 | S. cerevisiae deletion strains, locus YLR258W, strain gsy2, stronger effect = lower value 0.997 | S. cerevisiae deletion strains, locus YLR262C, strain YPT6 (second series), stronger effect = lower value 1 | S. cerevisiae deletion strains, locus YLR262C, strain YPT6, stronger effect = lower value 1.01 | S. cerevisiae deletion strains, locus YLR268W, strain sec22, stronger effect = lower value 1.02 | S. cerevisiae deletion strains, locus YLR320W, strain mms22, stronger effect = lower value 0.992 | S. cerevisiae deletion strains, locus YLR330W, strain CHS5, stronger effect = lower value 1.01 | S. cerevisiae deletion strains, locus YLR342W, strain FKS1 (second series), stronger effect = lower value 1.01 | S. cerevisiae deletion strains, locus YLR342W, strain FKS1, stronger effect = lower value 1.01 | S. cerevisiae deletion strains, locus YLR357W, strain rsc2, stronger effect = lower value 1.01 | S. cerevisiae deletion strains, locus YLR370C, strain arc18, stronger effect = lower value 1.01 | S. cerevisiae deletion strains, locus YLR371W, strain rom2, stronger effect = lower value 1.02 | S. cerevisiae deletion strains, locus YLR384C, strain iki3, stronger effect = lower value 0.982 | S. cerevisiae deletion strains, locus YLR418C, strain cdc73, stronger effect = lower value 1.02 | S. cerevisiae deletion strains, locus YML016C, strain PPZ1, stronger effect = lower value 1.01 | S. cerevisiae deletion strains, locus YML032C, strain rad52, stronger effect = lower value 1.01 | S. cerevisiae deletion strains, locus YML120C, strain ndi1, stronger effect = lower value 1.01 | S. cerevisiae deletion strains, locus YML124C, strain tub3, stronger effect = lower value 1.02 | S. cerevisiae deletion strains, locus YMR058W, strain fet3, stronger effect = lower value 1.02 | S. cerevisiae deletion strains, locus YMR078C, strain ctf18, stronger effect = lower value 1 | S. cerevisiae deletion strains, locus YMR125W, strain sto1, stronger effect = lower value 1.01 | S. cerevisiae deletion strains, locus YMR129W, stronger effect = lower value 1 | S. cerevisiae deletion strains, locus YMR205C, strain PFK2, stronger effect = lower value 0.993 | S. cerevisiae deletion strains, locus YMR223W, strain ubp8, stronger effect = lower value 1.01 | S. cerevisiae deletion strains, locus YMR231W, strain pep5, stronger effect = lower value 1 | S. cerevisiae deletion strains, locus YMR263W, strain SAP30, stronger effect = lower value 1.01 | S. cerevisiae deletion strains, locus YMR307W, strain GAS1, stronger effect = lower value 1.03 | S. cerevisiae deletion strains, locus YNL067W, strain RPL9B, stronger effect = lower value 1.02 | S. cerevisiae deletion strains, locus YNL071W, strain lat1, stronger effect = lower value 1.01 | S. cerevisiae deletion strains, locus YNL128W, strain TEP1, stronger effect = lower value 1.02 | S. cerevisiae deletion strains, locus YNL153C, strain GIM3, stronger effect = lower value 1 | S. cerevisiae deletion strains, locus YNL209W, strain ssb2, stronger effect = lower value 1.01 | S. cerevisiae deletion strains, locus YNL233W, strain BNI4, stronger effect = lower value 1 | S. cerevisiae deletion strains, locus YNL248C, strain rpa49, stronger effect = lower value 0.91 | S. cerevisiae deletion strains, locus YNL250W, strain rad50, stronger effect = lower value 1.01 | S. cerevisiae deletion strains, locus YNL271C, strain bni1, stronger effect = lower value 1.02 | S. cerevisiae deletion strains, locus YNL298W, strain CLA4, stronger effect = lower value 1.01 | S. cerevisiae deletion strains, locus YNL307C, strain MCK1, stronger effect = lower value 1.02 | S. cerevisiae deletion strains, locus YNL322C, strain KRE1 (second series), stronger effect = lower value 0.994 | S. cerevisiae deletion strains, locus YNL322C, strain KRE1, stronger effect = lower value 1.01 | S. cerevisiae deletion strains, locus YNR049C, strain mso1, stronger effect = lower value 0.996 | S. cerevisiae deletion strains, locus YNR052C, strain pop2, stronger effect = lower value 1.01 | S. cerevisiae deletion strains, locus YOL006C, strain TOP1, stronger effect = lower value 1.04 | S. cerevisiae deletion strains, locus YOL012C, strain htz1 0.941 | S. cerevisiae deletion strains, locus YOL147C, strain pex11, stronger effect = lower value 1.01 | S. cerevisiae deletion strains, locus YOR001W, strain rrp6, stronger effect = lower value 0.988 | S. cerevisiae deletion strains, locus YOR061W, strain CKA2, stronger effect = lower value 1 | S. cerevisiae deletion strains, locus YOR069W, strain VPS5, stronger effect = lower value 1.01 | S. cerevisiae deletion strains, locus YOR070C, strain gyp1, stronger effect = lower value 1 | S. cerevisiae deletion strains, locus YOR080W, strain dia2, stronger effect = lower value 1 | S. cerevisiae deletion strains, locus YOR083W, strain WHI5, stronger effect = lower value 1 | S. cerevisiae deletion strains, locus YOR106W, strain vam3, stronger effect = lower value 1.01 | S. cerevisiae deletion strains, locus YOR136W, strain idh2, stronger effect = lower value 1.01 | S. cerevisiae deletion strains, locus YOR144C, strain elg1, stronger effect = lower value 1.02 | S. cerevisiae deletion strains, locus YOR184W, strain ser1, stronger effect = lower value 1.01 | S. cerevisiae deletion strains, locus YOR265W, strain rbl2, stronger effect = lower value 1.02 | S. cerevisiae deletion strains, locus YOR270C, strain vph1, stronger effect = lower value 1.01 | S. cerevisiae deletion strains, locus YOR290C, strain snf2, stronger effect = lower value 0.998 | S. cerevisiae deletion strains, locus YOR316C, strain cot1, stronger effect = lower value 1.01 | S. cerevisiae deletion strains, locus YPL051W, strain arl3, stronger effect = lower value 1.03 | S. cerevisiae deletion strains, locus YPL055C, strain LGE1, stronger effect = lower value 1.02 | S. cerevisiae deletion strains, locus YPL078C, strain atp4, stronger effect = lower value 1.02 | S. cerevisiae deletion strains, locus YPL106C, strain sse1, stronger effect = lower value 1.01 | S. cerevisiae deletion strains, locus YPL240C, strain hsp82, stronger effect = lower value 1.01 | S. cerevisiae deletion strains, locus YPL241C, strain CIN2, stronger effect = lower value 1.01 | S. cerevisiae deletion strains, locus YPR119W, strain clb2, stronger effect = lower value 1.02 | S. cerevisiae deletion strains, locus YPR141C, strain kar3, stronger effect = lower value 1.02 | S. cerevisiae deletion strains, locus YPR163C, strain tif3, stronger effect = lower value 1.03 | S. cerevisiae deletion strains, locus YPR167C, strain met16, stronger effect = lower value 1.01 | S. cerevisiae deletion strains, strain wtn01, stronger effect = lower value 1.01 | S. cerevisiae strains, strain wild type, stronger effect = lower value 1.01
